Measurements: PubChem BioAssay (NCI)
Compounds without any hit were thinned out: in the full panel of roughly 79,000, 15% have a hit. Active and inactive are the calls of the source. Cut-off read from the data, not from the text of the source: active = growth inhibition above about 70%; inactive = the rest.

Experiments:
[1] = NCI Yeast Anticancer Drug Screen. Data for the rad50 strain (AID 155);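 note: 0% = growth of vehicle-only cultures of the same strain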; conditions: S. cerevisiae rad50 strain growth inhibition; at 50.0 µM; hits give high values
Outline: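 Inhibition values express reduced yeast growth in compound-treated cultures relative to vehicle-treated controls.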

[2] = NCI Yeast Anticancer Drug Screen. Data for the mec2-1 strain (AID 157); conditions: S. cerevisiae mec2-1 strain, at 50.0 µM, hits give high values
Outline: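 Cells of the genetically defined mec2-1 yeast strain are incubated with test compound. Inhibition of growth is calculated against vehicle-treated controls.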

[3] = NCI Yeast Anticancer Drug Screen. Data for the sgs1 mgt1 strain (AID 161);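 note: 0% = growth of cultures given vehicle only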; conditions: S. cerevisiae sgs1 mgt1 strain, at 50.0 µM, hits give high values
Outline: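 Genetically altered yeast, compound exposure, growth inhibition relative to vehicle.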

[4] = NCI Yeast Anticancer Drug Screen. Data for the cln2 rad14 strain (AID 165);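 note: 0% = growth equal to vehicle treated cultures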; conditions: S. cerevisiae cln2 rad14 strain, at 50.0 µM, hits give high values
Outline: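 The screen exposed genetically defined yeast (cln2 rad14) to test compounds and scored growth inhibition relative to vehicle-treated controls.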

[5] = NCI Yeast Anticancer Drug Screen. Data for the bub3 strain (AID 167); conditions: S. cerevisiae bub3 mutant strain, at 50.0 µM, hits give high values
Outline: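 Steps: expose the mutant yeast strain to compound; grow alongside vehicle-treated cultures; measure growth; express inhibition against the vehicle cultures.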

[6] = NCI Yeast Anticancer Drug Screen. Data for the mlh1 rad18 strain (AID 175); conditions: S. cerevisiae mlh1 rad18 strain growth inhibition; at 50.0 µM; hits give high values
Outline: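 Compound-treated yeast growth, normalised to vehicle controls. Strain bears defined DNA repair mutations.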

Measured: growth inhibition

C(=Nc1ccccc1)C1CCCC[N-]1.C(=Nc1ccccc1)C1CCCC[N-]1.[Cu+2].[O-][Cl+3]([O-])([O-])O (centres undefined)
active: [1] 90.5% | [2] 83.6% | [4] 92.5% | [5] 74.2% | [6] 88%
inactive: [3] 65%

CCNC(Cc1ccccc1)c1ccco1 (centres undefined)
inactive: [1] -2.35% | [2] -12.1% | [3] -15.5% | [4] 18.8% | [5] -10.2% | [6] 12.5%

O=C(O)CNC(=O)c1ccc([As](=O)(O)O)cc1
inactive: [1] 21.1% | [2] 19.1% | [3] -26.4% | [4] 10.2% | [5] 22.1% | [6] 15.3%

N#CC1CCCCC1
inactive: [1] 0.4% | [2] -5.4% | [3] -0.35% | [4] -3.9% | [5] 4.65% | [6] 1.65%

O=C1NC(=O)C2(OC3c4ccccc4C=CN3C3=C2C(=O)CCC3)C(=O)N1 (centres undefined)
inactive: [1] 11.5% | [2] 1.8% | [3] -6.1% | [4] 52.4% | [5] 10.1% | [6] 7.4%

CC(CN1CCCCCC1)C(C#N)(c1ccccc1)c1ccccc1 (centres undefined)
inactive: [1] 7.4% | [2] 13.2% | [3] 25.4% | [4] 49.5% | [5] 46% | [6] 10.3%

Nc1ncnc(N)n1
inactive: [1] -7.3% | [2] -17.1% | [3] 13.3% | [4] -28.8% | [5] -2.2% | [6] -9.65%

CCC[CH2][Sn]([CH3])([CH3])[CH2]CC[N+](C)(C)C
inactive: [1] 21.3% | [2] 5.55% | [3] 16.9% | [4] 45% | [5] 10.8% | [6] 13.5%

O=[As](O)(O)Cc1cccc(F)c1
inactive: [1] -3.8% | [2] -7.8% | [3] -6.65% | [4] -46.5% | [5] 2.1% | [6] -8.35%
